The nature of assay [1]: StAR promoter reporter inhibitors, counter-screen for LRH-1 inverse agonist project, cell-based, luminescence, high throughput (AID 651611). Conditions: StAR promoter luciferase reporter counterscreen, at 3.6 µM, active compounds read high. Background: The purpose of a counterscreen is to sort out artefacts and off-target activity.
The target of assay [2] is Nuclear receptor subfamily 5 group A member 2 (Homo sapiens) (UniProt O00482). The assay is described as follows: LRH-1 (NR5A2) inverse agonists, retest, confirmation, cell-based, luminescence (AID 651613; in the data active = inhibition above about 42%;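 also: HEK293T cells co-transfected with LRH-1 and StAR promoter luciferase reporter; 0% = vehicle wells and 100% = parental cells lacking receptor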). Conditions: cell-based LRH-1 luciferase reporter, inverse agonism; at 3.6 µM; active compounds read high. A general note: A reporter such as luciferase makes a cellular process visible.

For assay [3], the target named is Steroidogenic factor 1 (Homo sapiens) (UniProt Q13285). The assay is described as follows: SF1 (NR5A1) inverse agonists, counter-screen for LRH-1 inverse agonist project, cell-based, luminescence, high throughput (AID 651614; in the data active = inhibition above about 44%;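 also: cells cotransfected with StAR promoter reporter and SF1 expression vector; 0% = vehicle on cells with receptor and 100% = vehicle on cells lacking receptor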). To be noted: cell-based SF1 luciferase reporter, at 3.6 µM, active compounds read high.
The nature of assay [4]: VP16 transactivation reporter inhibitors, counter-screen for LRH-1 inverse agonist project, cell-based, luminescence, high throughput (AID 651615; in the data active = inhibition above about 33%). To be noted: Gal4-VP16 luciferase reporter cells, at 3.6 µM, active compounds read high.

Unmarked numbers belong to inactive results. Calls of active or inactive are those of the source. Rule as the data show it, unless noted: active = inhibition above about 28%; inactive = the rest.

Chain of Steroidogenic factor 1 (Homo sapiens) (Q13285 whole entry, looked up, the tested form may be a part): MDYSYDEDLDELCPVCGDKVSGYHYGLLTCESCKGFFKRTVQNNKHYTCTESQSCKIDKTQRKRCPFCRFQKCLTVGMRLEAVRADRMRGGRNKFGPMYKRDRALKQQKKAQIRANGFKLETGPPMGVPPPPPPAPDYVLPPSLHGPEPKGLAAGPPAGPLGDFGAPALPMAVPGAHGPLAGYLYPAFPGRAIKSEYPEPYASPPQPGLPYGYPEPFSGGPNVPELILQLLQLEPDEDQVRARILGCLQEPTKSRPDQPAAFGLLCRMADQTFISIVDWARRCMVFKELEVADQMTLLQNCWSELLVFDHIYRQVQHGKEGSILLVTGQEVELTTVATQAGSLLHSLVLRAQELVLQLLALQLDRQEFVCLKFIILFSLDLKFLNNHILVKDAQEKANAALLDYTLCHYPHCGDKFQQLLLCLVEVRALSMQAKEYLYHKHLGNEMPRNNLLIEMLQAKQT
Chain of Nuclear receptor subfamily 5 group A member 2 (Homo sapiens) (O00482 whole entry, looked up): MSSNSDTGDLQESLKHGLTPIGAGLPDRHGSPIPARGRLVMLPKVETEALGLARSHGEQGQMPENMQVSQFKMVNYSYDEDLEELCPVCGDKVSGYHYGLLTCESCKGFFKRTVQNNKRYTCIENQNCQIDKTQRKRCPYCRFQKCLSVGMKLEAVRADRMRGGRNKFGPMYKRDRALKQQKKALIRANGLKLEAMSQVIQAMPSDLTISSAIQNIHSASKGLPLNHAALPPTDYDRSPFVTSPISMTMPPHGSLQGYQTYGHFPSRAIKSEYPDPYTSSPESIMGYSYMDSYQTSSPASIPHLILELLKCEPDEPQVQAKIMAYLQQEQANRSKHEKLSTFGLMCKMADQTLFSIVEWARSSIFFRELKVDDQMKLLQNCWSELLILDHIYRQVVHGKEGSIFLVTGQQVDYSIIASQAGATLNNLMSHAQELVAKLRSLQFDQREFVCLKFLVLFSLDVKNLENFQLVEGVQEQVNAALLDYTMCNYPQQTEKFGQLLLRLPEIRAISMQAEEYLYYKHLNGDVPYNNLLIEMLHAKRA

As for `CCN(CC)S(=O)(=O)c1ccc(N2CCOCC2)c(NC(=O)c2[nH]c(C)c(C(C)=O)c2C)c1`, the inhibition (as a rule, the change of the read-out against control, counted positive when it falls) is 61.6% (active) in assay [1], 51.5% (active) in assay [2], 25.8% in assay [3] and -200% in assay [4].
Take `Cc1cccc(NC(=O)CSc2ccc(-c3ccco3)nn2)c1C`: the inhibition is 4.66% in assay [1], 44.6% (active) in assay [2], 39.2% in assay [3] and -3.56% in assay [4].
`Cn1c(SCC(=O)Nc2ccc(N3CCOCC3)cc2)nnc1-c1ccco1`: the inhibition in assay [1] was 0.8%; in assay [2] it was 56.5% (active); in assay [3], 49.4% (active); in assay [4], -17.8%.
For `COC(=O)c1ccc(NC(=O)CSc2nnc(C)n2CC2CCCO2)cc1` (configuration not stated) the same measures were 3.1%, 50.5% (active), 40.7% and -3.65%.
On to `O=C1CC(c2ccc3c(c2)OCCO3)Oc2ccc([N+](=O)[O-])cc21` (configuration not stated), for which the inhibition in assay [1] was 14.5%; in assay [2], -49.9%; in assay [3] it was -37%; in assay [4] it was -35.3%.
Regarding `CC(=O)Nc1ccc(N=c2cc([N+](=O)[O-])cc(Cl)n2O)cc1`, the inhibition in assay [1] was 14.3%; in assay [2] it was 59.6% (active); in assay [3], 57.8% (active); in assay [4], -3.98%.
For `CC(=O)c1ccc(NC(=O)CSC2=NS(=O)(=O)c3cc(Cl)ccc3N2)cc1` the same measures were 7.81%, 43.6% (active), 44.5% (active) and -9.28%.
For `Cc1ccc(Cn2cnc3ccccc32)cc1C` the same measures were 2.29%, 36.2%, 32.6% and 7.91%.
For `O=C(Cc1cccs1)N/N=C\c1ccc([N+](=O)[O-])s1` the same measures were 12.1%, 64.9% (active), 56.4% (active) and 12.6%.
As to `CC(=O)N1CCc2c(sc(NC(=O)Cc3ccccc3)c2C#N)C1`, the inhibition was 18.4% in assay [1], 64% (active) in assay [2], 57.4% (active) in assay [3] and -30.8% in assay [4].
`CC(=O)N1CCN(c2ccc(Oc3ccc([N+](=O)[O-])c(C(F)(F)F)c3)cc2)CC1`: the inhibition in assay [1] is 30.3% (active); in assay [2] it was 68.3% (active); in assay [3] it was 72.9% (active); in assay [4], 57.5% (active).
The matching figures for `CCc1nc(SCC(=O)c2ccccc2)c2ccccc2n1`: 7.58%, 45.8% (active), 55.3% (active) and -18.1%.
The matching figures for `Cc1cc([N+](=O)[O-])ccc1NCc1ccc2ccccc2c1`: 1.75%, 43.1% (active), 38.8% and 2.64%.
`COc1ccc(NC(=O)CN2C(=O)NC3(CCCC3)C2=O)cc1`: the inhibition in assay [1] is -8.92%; in assay [2], 51.2% (active); in assay [3], 47.5% (active); in assay [4], -17.1%.
For `CC(=O)Nc1cc(-c2ccc(S(C)(=O)=O)cc2)cn2c(-c3ccc(F)c(Cl)c3)cnc12` the same measures were 12.9%, 61.1% (active), 51.7% (active) and 3.98%.
For `Cn1nc(C(C)(C)C)cc1C(=O)NCc1ccc2c(c1)OCO2` the same measures were 14.8%, 59.8% (active), 58.3% (active) and 50.6% (active).
For `Cc1cccc(NC(=O)COC(=O)CN2C(=O)c3ccccc3C2=O)c1C`, the inhibition in assay [1] was 7.19%; in assay [2], 51% (active); in assay [3], 47.8% (active); in assay [4], -15%.
As for `NS(=O)(=O)c1ccc(CCNC(=O)COc2ccc3c4c(c(=O)oc3c2)CCC4)cc1`, the inhibition in assay [1] is 13.4%; in assay [2], 41.7% (active); in assay [3], 38.2%; in assay [4] it was -15.4%.
For `C/C(=N\NC(N)=S)c1ccncc1` the same measures were 6.9%, 54.2% (active), 49% (active) and 3.01%.
For `O=C(Nc1cc(C(F)(F)F)ccc1-n1cncn1)c1ccc([N+](=O)[O-])o1` the same measures were 22.2%, 57.7% (active), 49.1% (active) and -15.7%.
For `CCc1cc(=O)oc2c(C)c(OCC(=O)NCCCN3CCCC3=O)ccc12` the same measures were 8.43%, 52.1% (active), 48.4% (active) and -11.3%.
`COc1ccnc(Oc2ccccc2)c1C(=O)N/C=N/OCc1ccccc1F`: the inhibition in assay [1] was 12.8%; in assay [2], 56.9% (active); in assay [3] it was 48.8% (active); in assay [4], -12.9%.
For the molecule `COc1cc2c(=O)[nH]c3cc([N+](=O)[O-])ccc3c2cc1[N+](=O)[O-]`, the inhibition is -3.92% in assay [1], 64.6% (active) in assay [2], 56.6% (active) in assay [3] and -22.2% in assay [4].
For `CCN(CC)C1=CC(=O)OC12CCCCC2` the same measures were 2.42%, 51.2% (active), 48.7% (active) and -9.57%.
For the molecule `CC1=[N+](C)c2c(ccc3cccnc23)C1(C)C`, the inhibition in assay [1] was 12.2%; in assay [2] it was 38.6%; in assay [3], 58.7% (active); in assay [4], 29.2%.
As to `Cc1nnc(SCC(=O)Nc2ccc(N3CCN(S(C)(=O)=O)CC3)cc2)o1`, the inhibition is -2.52% in assay [1], 50.8% (active) in assay [2], 50.2% (active) in assay [3] and -9.83% in assay [4].
For `C=CCNC(=S)N/N=C/c1ccc(N(CC)Cc2ccccc2)cc1`, the inhibition in assay [1] is 11.4%; in assay [2], 38.4%; in assay [3] it was 24.4%; in assay [4], 6.68%.
In the case of `CCC(C)NC(=O)c1ccc2c(c1)N(Cc1ccccc1)C(=O)CS2` (configuration not stated), the inhibition in assay [1] was 7.12%; in assay [2] it was 49.2% (active); in assay [3], 51.5% (active); in assay [4] it was 3.22%.
The matching figures for `CC(O)(c1ccc(F)c(F)c1)c1nc(-c2ccc(S(C)(=O)=O)cc2)cs1` (configuration not stated): 3.51%, 53.5% (active), 49.5% (active) and -2.47%.
The matching figures for `Cc1cccnc1NC(=O)c1ccc([N+](=O)[O-])o1`: 12.3%, 52.7% (active), 57.8% (active) and 1.88%.
For `COc1ccc2sc(-c3ccc(N(C)C)cc3)c(C#CCCO)c2c1` the same measures were 3.58%, 21.3%, 53.7% (active) and -4.7%.
Turning to `O=C1C=C(N2CCCCCC2)C2(CCCCC2)O1`, the inhibition in assay [1] was 4.6%; in assay [2] it was 58.5% (active); in assay [3], 55% (active); in assay [4], -9.31%.
In the case of `CCN(CC)S(=O)(=O)c1cccc(NC(=O)CNc2cccc(S(=O)(=O)N3CCCC3)c2)c1`, the inhibition in assay [1] is 26.7%; in assay [2], 64.4% (active); in assay [3] it was 59.8% (active); in assay [4] it was 49.5% (active).
The matching figures for `O=C1C=C(NCCc2ccccc2)C2(CCCCC2)O1`: 3.62%, 59.9% (active), 49.5% (active) and -3.99%.
For `CC(Cl)C(=O)Nc1ncc(C(F)(F)F)cc1Cl` (configuration not stated) the same measures were 13.3%, 58.9% (active), 51.3% (active) and -7.63%.
For the molecule `CC(C)Oc1cccc(-c2cc(C(=O)NN3CCOCC3)c3ccccc3n2)c1`, the inhibition in assay [1] is 17.5%; in assay [2] it was 40.7%; in assay [3] it was 40.4%; in assay [4], -17.7%.
As to `CCc1ccccc1NC(=O)CSc1nnc([C@@H](NC(=O)OC(C)(C)C)C(C)CC)o1` (some centres not stated), the inhibition in assay [1] was -3.97%; in assay [2], 39.5%; in assay [3], 30.1%; in assay [4] it was 4.95%.
For `CN(C)S(=O)(=O)c1cccc(CSCc2cccc(S(=O)(=O)N(C)C)c2)c1` the same measures were 7.72%, 59% (active), 38.9% and 46.1% (active).
For the molecule `C#Cc1cccc(Nc2nc(NCCOC)nc3ccsc23)c1`, the inhibition in assay [1] is 26.9%; in assay [2], 47.1% (active); in assay [3], 57.4% (active); in assay [4] it was 5.35%.
For the molecule `CCOc1ccc(OCCC(=O)OCC(=O)Nc2ccc3c(c2)OCCO3)cc1`, the inhibition in assay [1] was -6.27%; in assay [2] it was 41.5% (active); in assay [3], 37.1%; in assay [4], -6.23%.
The matching figures for `O=C1/C(=C\c2ccc(Cl)c(Cl)c2)CN(C(=O)CCN2CCOCC2)C/C1=C/c1ccc(Cl)c(Cl)c1`: 67.9% (active), 93.2% (active), 92.9% (active) and 79% (active).
The matching figures for `COc1ccc(CCNC(=O)COC(=O)C23CC4CC(CC(Br)(C4)C2)C3)cc1`: 4.42%, 53.8% (active), 53.9% (active) and 4.71%.
With `O=C1C=C(NCc2ccco2)C2(CCCCC2)O1`, the inhibition in assay [1] is -2.64%; in assay [2] it was 43.1% (active); in assay [3] it was 46.6% (active); in assay [4] it was 10.7%.
The matching figures for `O=C(COC(=O)c1ccccn1)Nc1cccnc1Cl`: 3.58%, 40.5%, 39.4% and -6.21%.
Take `COc1ccc(/C=C2/CSC/C(=C/c3ccc(OC)c(OC)c3)C2=O)cc1OC`: the inhibition in assay [1] is -4.62%; in assay [2], 74.5% (active); in assay [3] it was 74.9% (active); in assay [4] it was 76.8% (active).
For `O=C(Nc1ccc(N2CCN(C(=O)c3cccs3)CC2)cc1)c1ccc([N+](=O)[O-])o1` the same measures were 43.4% (active), 67.3% (active), 70.4% (active) and 7.47%.
Regarding `CCn1c2ccccc2c2cc(C3C(C#N)=C(N)Oc4n[nH]c(COC)c43)ccc21` (configuration not stated), the inhibition is 44.9% (active) in assay [1], 50.8% (active) in assay [2], 51.7% (active) in assay [3] and 14.3% in assay [4].
For `COc1cc(C(=O)NC2CCN(C)CC2)ccc1Nc1ncc2c(n1)N(C1CCCCC1)CCC(=O)N2C` the same measures were 60.6% (active), 54.4% (active), 40% and -159%.
For the molecule `Cc1cc([N+](=O)[O-])ccc1NC(=O)CSc1nnc(C)n1C`, the inhibition in assay [1] is -1.6%; in assay [2], 60.6% (active); in assay [3] it was 47.1% (active); in assay [4] it was -3.16%.
The matching figures for `O=C(Cc1c(F)cccc1Cl)Nc1ccncc1`: 3.12%, 45% (active), 43.5% (active) and -7.58%.
For `O=C(CSc1nccc(=O)[nH]1)Nc1ccc(N2CCOCC2)cc1` the same measures were 4.42%, 61.3% (active), 47.8% (active) and -3.99%.
Consider `Cc1onc(-c2c(F)cccc2Cl)c1C(=O)O/N=C(\N)c1ccc([N+](=O)[O-])o1`, for which the inhibition in assay [1] is 11.6%; in assay [2], 70.9% (active); in assay [3] it was 60.4% (active); in assay [4], -7.18%.
`CCCc1cc(=O)oc2cc3oc(C)c(C)c3cc12`: the inhibition in assay [1] was -1.82%; in assay [2], 52.3% (active); in assay [3] it was 50.5% (active); in assay [4], -5.27%.

For the origin of these results see PubChem BioAssay.
